Reference: PubChem BioAssay AID2314 (National Center for Advancing Translational Sciences (NCATS), 2010)
Hit rate of the full screen: of about 300,000 compounds, about 37,000 (12%) were called active. The full list was thinned out, with actives kept by preference. Unmarked numbers belong to inactive results. Cut-off read from the data, not from the text of the source: active = max response mostly above about 13% (no sharp cut-off); inactive = mostly below about 14%.

Test: Cycloheximide Counterscreen for Small Molecule Inhibitors of Shiga Toxin; note: read at 38.3 µM for the half of the compounds with a filed dose; 0% is about no effect
Conditions: cell reporter, cycloheximide protein synthesis inhibition counterscreen; stronger effect = higher value

Row | Compound | max response
1 | O=S(=O)(NC1CCCCC1N1CCN(c2ccccc2F)CC1)c1ccccc1 (stereo not given) | 7.38%
2 | CCOC(=O)c1cc(C(=O)Nc2ccc(S(=O)(=O)Nc3ccc(OC)cc3)cc2)nn1C | 3.41%
3 | O=C(O)c1ccc2c(c1)C(=O)N(c1ccc(/C=C/C(=O)c3ccccc3)cc1)C2=O | 46.6% (active)
4 | Cc1cccc(N(C(=O)Cc2cccs2)C(C(=O)NCc2ccco2)c2ccncc2)c1 (stereo not given) | 7.8%
5 | Cc1ccnc2nc(C(=O)Nc3nnc(-c4ccccc4)o3)nn12 | 23.5% (active)
6 | Cc1ccccc1CSc1nnc(-c2ccccc2)c(=O)[nH]1 | 18.4%
7 | COc1ccc(CCNc2ncnc3c2nnn3Cc2ccccc2)cc1 | -1.82%
8 | Cc1noc(NS(=O)(=O)c2ccc(NC(=O)C34CCC(CC3)C4)cc2)c1C | -1.3%
9 | CCCCC(=O)Nc1cc(C)c2c(=O)oc3ccccc3c2n1 | 10.7%
10 | CCC(CC)C(=O)N1CCN(c2cccc(C)c2C)CC1 | 4.17%
11 | O=C(Cc1ccccc1)Nc1ccc(C(=O)Nc2ccccc2C(=O)O)cc1 | -2.41%
12 | C=CCn1c(SCc2cccc(F)c2)nc2cc(C(=O)N3CCC(C(N)=O)CC3)ccc2c1=O | -5.75%
13 | Cc1ccc(CNC(=O)Cc2cn(C)c3ccccc23)cc1 | 11.6%
14 | CCCN(CCC)S(=O)(=O)c1ccc(C(=O)N2CC3CCC(CC3)C2)cc1 | -1.36%
15 | CCOc1ccc(Nc2oc(Cc3ccccc3)nc2C#N)cc1 | 31.6% (active)
16 | COc1ccc(OCCn2ccnc2C)cc1 | -3.23%
17 | O=C(c1ccc(Br)o1)N1CCN(CCOc2ccccc2)CC1 | -3.01%
18 | O=C(O)c1ccccc1CSc1nc2ccccc2s1 | 34% (active)
19 | CCc1nc(Nc2ccc(NC(C)=O)cc2)c2oc3ccccc3c2n1 | -3.08%
20 | CC(CNc1ccc([N+](=O)[O-])cc1)NC(=O)c1ccccc1Br (stereo not given) | -2.28%
21 | CCN1/C(=C/C(=S)Nc2ccccc2)Sc2ccccc21 | 44.5% (active)
22 | CC(=O)N1c2ccc(S(=O)(=O)N3CCC(C(=O)NC4CCCC(C)C4C)CC3)cc2CC1C (stereo not given) | 4.81%
23 | Cc1ccc2occ(/C=N/NC(=O)c3ccccc3C)c(=O)c2c1 | 9.31%

Row | Compound | max response
24 | COC(=O)c1nc2n(n1)C(c1ccc([N+](=O)[O-])cc1)C(C(=O)Nc1ccc(Cl)cc1)=C(C)N2 (stereo not given) | -2.4%
25 | Cc1ccc(S(=O)(=O)N(C)C)cc1NC(=O)c1n[nH]c(=O)c2ccccc12 | -4.46%
26 | O=C(Nc1ccc2c(c1)CCC2)c1ccc(Br)s1 | 72% (active)
27 | COc1ccc(NC(=O)CSc2ccc(-c3ccco3)nn2)c(OC)c1 | 9.5%
28 | COC(=O)c1c(NC(=O)c2ccccc2F)sc2c1C(C(=O)OC)CC2 (stereo not given) | 7.34%
29 | Cc1ccc(-c2nc(C)sc2CC(=O)O)cc1 | -1.04%
30 | CCc1cc2cc(OC)ccc2nc1SCC(=O)Nc1cc(OC)c(OC)cc1C(=O)O | -1.72%
31 | CC(=O)c1c(Nc2ccccc2)sc(C(=O)c2ccccc2)c1C | 0.579%
32 | CCOC(=O)c1c(NC(=O)Cn2nc(C(F)(F)F)cc2C)sc2c1CCC2 | 4.3%
33 | CC(C)C(OC(=O)c1cccs1)C(=O)NC1CCCCC1 (stereo not given) | -1.99%
34 | Cc1nc(C(=O)NCc2ccccc2)sc1C1(C)CC(c2cccnc2)=NO1 (stereo not given) | -3.23%
35 | C=CCn1c(SCc2ccccc2)nc2c1c(=O)[nH]c(=O)n2C | -1.99%
36 | O=S(=O)(Nc1ccccc1Br)c1cccs1 | -5.92%
37 | Cc1cc(NC(=O)CSc2nc3cc(Cl)ccc3c(=O)n2Cc2ccco2)no1 | 1.42%
38 | COc1ccc([N+](=O)[O-])cc1NC(=O)C(C)OC(=O)C1c2ccccc2Oc2ccccc21 (stereo not given) | -1.06%
39 | O=S(=O)(c1ccc(Cl)cc1)c1nc(-c2ccccc2F)oc1NCCN1CCOCC1 | 0.972%
40 | COc1ccc(CCNC(=O)NS(=O)(=O)c2ccc(C)cc2)cc1OC | -2.33%
41 | Cc1c(Cl)cccc1NC(=S)NCC(O)c1ccccc1 (stereo not given) | 7.6%
42 | COc1ccc(CNC(=O)c2nnn(CC(=O)Nc3cc(C)cc(C)c3)c2N)cc1 | -2.25%
43 | COc1ccc(C(=O)Nc2cccnc2)cc1C(=O)Nc1cccnc1 | -0.996%
44 | CCc1ccc(C(CNc2nc(C(F)(F)F)nc3ccccc23)N(C)C)cc1 (stereo not given) | -6.3%
45 | Cc1c(C(=O)NC2CCCCC2)oc2ccccc12 | 39.2% (active)
46 | CC1CCc2c(nc3ncnn3c2Nc2ccc(OC(F)(F)F)cc2)C1 (stereo not given) | 0.841%

Row | Compound | max response
47 | CCOc1ccc(-n2c(SCC(=O)Nc3cc(C(=O)O)ccc3Cl)nc3ccccc3c2=O)cc1 | -4.94%
48 | CCCC(=O)N=c1sc2cccc(F)c2n1C | -3.69%
49 | CC(C)n1c(CN2CCN(Cc3ccccc3)CC2)nc2ccccc21 | -2.09%
50 | COc1cc2ccccc2cc1C(=O)Nc1nc(C)c(C(C)=O)s1 | 33.8% (active)
51 | CC(C)CNC(=S)NC(=O)c1ccc(Cl)cc1 | 34.2% (active)
52 | O=C(Nc1ccccc1N1CCN(C(=O)c2ccccc2)CC1)c1ccco1 | -3.96%
53 | Cc1nc(N2CCC(C)CC2)c2c(C)c(C(=O)Nc3cc(F)ccc3C)sc2n1 | 4.36%
54 | CCOC(=O)N1CCN(C(=O)C(=O)Nc2sc3c(c2C#N)CC(C)(C)OC3)CC1 | -4.16%
55 | CC(C)(C)n1ncc2c(=O)n(Cc3ccc(Cl)cc3)cnc21 | 11.3%
56 | CCc1ccc(Nc2ncc3c(n2)CC(c2ccco2)CC3=O)cc1 (stereo not given) | 26.7% (active)
57 | CCN(CC)c1ccc([N+](=O)[O-])c2cccnc12 | 0.792%
58 | Cc1ccc(/C(N)=N/OC(=O)COc2ccc(Cl)c(C)c2)cc1 | -3.46%
59 | O=C(Nc1ccon1)c1cccc(Cl)c1 | 8.4%
60 | Fc1ccc2nc(Nc3nc4c(s3)CCCC4)sc2c1 | 40.4% (active)
61 | CCOc1ccc(N/C(N)=N/c2nc(C)c(C)c(=O)[nH]2)cc1 | 0.863%
62 | COc1ccc(NS(=O)(=O)c2ccc(Oc3c(C#N)cccc3C#N)cc2)cc1 | 5.34%
63 | CC(=O)c1c(C)[nH]c(C(=O)Nc2cc(S(=O)(=O)N(C)C)ccc2C)c1C | 6.78%
64 | C#CCOc1ccccc1/C=C1/C(=O)ON=C1C | 7.98%
65 | O=C(O)c1ccccc1C(=O)Nc1ccccc1[N+](=O)[O-] | 0.991%
66 | Cc1nonc1NC(=O)c1oc2ccccc2c1C | 35.8% (active)
67 | Cc1ccc(-c2nc3ccccc3[nH]c2=O)cc1 | 24.9% (active)
68 | CCn1cc(CCC(=O)NCc2ccc(F)cc2)c2ccccc21 | 5.51%
69 | O=C(Nc1cc(-c2nc3ncccc3o2)ccc1Cl)c1ccco1 | 7.89%

Row | Compound | max response
70 | COc1ccc2occ(C(=O)c3ccc(N=C(C)N(C)C)cc3)c2c1 | 28.3% (active)
71 | COc1c(Cl)cc(C(=O)Nc2ccc(Cl)cn2)cc1Cl | 11.7%
72 | CCOc1ccc2nc(Nc3nc4ccc(NC(C)=O)cc4s3)sc2c1 | -1.98%
73 | CCc1ccccc1NC(=O)CSc1nnc([C@@H](NC(=O)OC(C)(C)C)C(C)CC)o1 (stereo not given in full) | -3.76%
74 | COc1cccc(NC(=O)Cn2cnc3sc(C)c(S(=O)(=O)N4CCN(C)CC4)c3c2=O)c1 | -1.26%
75 | CN1C(=O)/C(=C\c2cc(Br)cs2)c2ccccc21 | 46.4% (active)
76 | Cn1cnnc1SCC(=O)NNC(=O)COc1ccc(Br)cc1 | -2.49%
77 | COC(=O)c1cc(NC(=O)C2C3C=CC(C3)C2C(=O)O)cc(C(=O)OC)c1 (stereo not given) | -3.42%
78 | CCOC(=O)C(NC(C)=O)C(=O)Nc1ccc(OC)cc1 (stereo not given) | -2.02%
79 | CCCn1c(C2CCCN2c2nc(-c3ccc(C)cc3)cs2)nc2cc(Cl)c(N3CCCCC3)cc21 (stereo not given) | 2.93%
80 | COc1ccc(NC(=O)CCn2ccnc2)c(OC)c1 | -2.17%
81 | COc1ccc(CCNC(=O)CCCCCNC(=O)N2CCn3c2nc2ccccc23)cc1OC | -1.5%
82 | COc1ccc(Cc2nnc(N/N=C/c3ccccc3O)[nH]c2=O)cc1OC | -1.41%
83 | CCOc1ccc(/C=C2\SC(=S)N(NC(=O)c3ccncc3)C2=O)cc1OC | -1.69%
84 | CCC(C(=O)OCC(=O)Nc1ccc(C(=O)Nc2ccc(OC)cc2)cc1)c1ccccc1 (stereo not given) | 11.5%
85 | N/C(=N\OC(=O)CC1CCCCC1)c1ccccc1 | 40.4% (active)
86 | CCOCCCNC(=O)C1(O)c2cc(Br)ccc2NC(=O)N1c1ccc(C)c(C)c1 (stereo not given) | -2.74%
87 | O=S(=O)(c1cccc2nonc12)N1CCN(c2cccc(Cl)c2)CC1 | 0.53%
88 | CN1CCN(S(=O)(=O)c2ccc(NC(=S)NC(=O)C3CC3)cc2)CC1 | 1.23%
89 | O=C(CNC(=O)Cc1ccccc1)N=Nc1c(O)[nH]c2ccc(Br)cc12 | -2.22%
90 | Cc1ccc(N2CCN(C3=NC(=O)/C(=C\c4cccs4)S3)CC2)cc1 | 3.49%
